Common to all, as to settings: mRNA level, 48 h; actives raise or lower the signal
Read-out in assay [1]: Interleukin 6 Receptor (IL6R), IL6R (gene 3570)
Briefly: LTEA_HepaRG_IL6R: Life Technologies and Expression Analysis (LTEA) Assay for Interleukin 6 Receptor (IL6R) using HepaRG (AID 2283510). A digest of the protocol:
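HepaRG, 48 h exposure, 8-pt half-log series, top 100 uM, 0.5% DMSO vehicle, duplicates. Read-out: TaqMan qRT-PCR of IL6R transcript, housekeeping-gene normalized. Gain or loss fitted relative to DMSO baseline.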

Read-out in assay [2]: Potassium channel subfamily K member 1 (KCNK1), KCNK1 (gene 3775)
Briefly: LTEA_HepaRG_KCNK1: Life Technologies and Expression Analysis (LTEA) Assay for Potassium channel subfamily K member 1 (KCNK1) using HepaRG (AID 2283511). The method in brief: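 HepaRG, 48 h exposure, 8-pt half-log series top 100 uM, 0.5% DMSO vehicle, duplicates. Readout: KCNK1 transcript by qRT-PCR (Fluidigm array), housekeeping-normalized; bidirectional curve fit relative to DMSO baseline.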

Read-out in assay [3]: Keratin 19 (KRT19), KRT19 (gene 3880)
Briefly: LTEA_HepaRG_KRT19: Life Technologies and Expression Analysis (LTEA) Assay for Keratin 19 (KRT19) using HepaRG (AID 2283512). The method in brief: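 KRT19 transcript levels, measured by Fluidigm qRT-PCR against three housekeeping genes, are fitted for gain or loss of signal relative to DMSO. Human HepaRG cells receive test chemicals (top 100 uM, half-log steps, 0.5% DMSO) for 48 hours.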

Read-out in assay [4]: JUN Transcription Factor, JUN (gene 3725)
Briefly: LTEA_HepaRG_JUN: Life Technologies and Expression Analysis (LTEA) Assay for JUN Transcription Factor using HepaRG (AID 2283513). A digest of the protocol: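 HepaRG, 48 h exposure, 8-pt half-log series top 100 uM, 0.5% DMSO, duplicate. JUN mRNA by qRT-PCR (Fluidigm), housekeeping-normalized (ACTB/GAPDH/POLR2A); bidirectional curve fit vs DMSO baseline.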

Read-out in assay [5]: Lipase C (LIPC), LIPC (gene 3990)
Briefly: LTEA_HepaRG_LIPC: Life Technologies and Expression Analysis (LTEA) Assay for Lipase C (LIPC) using HepaRG (AID 2283514). The method in brief:
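HepaRG, 48 h exposure, 8-pt half-log series from 100 uM in 0.5% DMSO, duplicates. Readout: LIPC mRNA by Fluidigm qRT-PCR, housekeeping-normalized (ACTB/GAPDH/POLR2A). Gain or loss fitted bidirectionally against DMSO baseline.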

Read-out in assay [6]: Lipoprotein lipase (LPL), LPL (gene 4023)
Nature of the assay: LTEA_HepaRG_LPL: Life Technologies and Expression Analysis (LTEA) Assay for Lipoprotein lipase (LPL) using HepaRG (AID 2283515). A digest of the protocol: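 HepaRG, 48 h exposure, 8-pt half-log dilutions from 100 uM, 0.5% DMSO vehicle, duplicates; qRT-PCR (Fluidigm array) of LPL mRNA vs housekeeping genes; bidirectional curve fit relative to DMSO baseline.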

Read-out in assay [7]: MicroRNA 122 (MIR122), gene 406906
Nature of the assay: LTEA_HepaRG_MIR122: Life Technologies and Expression Analysis (LTEA) Assay for MicroRNA 122 (MIR122) using HepaRG (AID 2283516). Note: the transcript read is the microRNA miR-122. The method in brief: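 qRT-PCR read-out (TaqMan, Fluidigm array), normalized to three housekeeping genes; HepaRG cells dosed 48 h at 8 concentrations up to 100 uM in 0.5% DMSO, duplicate; gain or loss fitted against DMSO baseline.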

Read-out in assay [8]: matrix metalloproteinase-10 (MMP10), MMP10 (gene 4319)
Nature of the assay: LTEA_HepaRG_MMP10: Life Technologies and Expression Analysis (LTEA) Assay for matrix metalloproteinase-10 (MMP10) using HepaRG (AID 2283517). The method in brief:
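Transcript levels come from Fluidigm qRT-PCR normalized to three housekeeping genes, with curves fitted bidirectionally against 0.5% DMSO. Human HepaRG cells were dosed for 48 hours at concentrations up to 100 uM.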

Read-out in assay [9]: matrix metalloproteinase-3 (MMP3), MMP3 (gene 4314)
Nature of the assay: LTEA_HepaRG_MMP3: Life Technologies and Expression Analysis (LTEA) Assay for matrix metalloproteinase-3 (MMP3) using HepaRG (AID 2283519). The method in brief: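 qRT-PCR read-out of MMP3 mRNA (normalised to three housekeeping genes) in HepaRG liver cells after 48 h chemical exposure; 8-point half-log series, top 100 uM, 0.5% DMSO vehicle. Bidirectional curve fitting against DMSO baseline.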

Read-out in assay [10]: Paternally Expressed 10 (PEG10), PEG10 (gene 23089)
Nature of the assay: LTEA_HepaRG_PEG10: Life Technologies and Expression Analysis (LTEA) Assay for Paternally Expressed 10 (PEG10) using HepaRG (AID 2283520).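 For AC50: differentiated HepaRG human liver cells in serum-free induction medium with 0.5% DMSO; PEG10 transcript by qRT-PCR normalised to ACTB GAPDH and POLR2A.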 A digest of the protocol:
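qRT-PCR read-out: PEG10 mRNA normalised to three housekeeping genes, fitted bidirectionally against 0.5% DMSO vehicle. HepaRG cells received test chemicals for 48 h in serum-free induction medium, 8 points, top 100 uM, half-log steps.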

Read-out in assay [11]: Nuclear factor NF-kappa-B p105 subunit (Homo sapiens) (UniProt P19838)
Briefly: LTEA_HepaRG_NFKB1: Life Technologies and Expression Analysis (LTEA) Assay for Nuclear Factor Kappa B Subunit 1 (NFKB1) using HepaRG (AID 2283521).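 For outcome: differentiated human HepaRG liver cells in serum-free induction medium; TaqMan qRT-PCR transcript normalised to ACTB GAPDH and POLR2A housekeeping genes.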 A digest of the protocol: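 HepaRG, 48 h exposure; 8-pt half-log series from 100 uM in 0.5% DMSO; duplicates. Readout: NFKB1 mRNA by qRT-PCR (Fluidigm arrays), housekeeping-normalized. Gain/loss fit vs DMSO baseline.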

Read-out in assay [12]: Protein phosphatase 2A (PPP2R4), PTPA (gene 5524)
Nature of the assay: LTEA_HepaRG_PPP2R4: Life Technologies and Expression Analysis (LTEA) Assay for Protein phosphatase 2A (PPP2R4) using HepaRG (AID 2283522). The method in brief: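 HepaRG, 48 h exposure, 8-pt half-log series from 100 uM, 0.5% DMSO vehicle, duplicates. Readout: PPP2R4 mRNA, Fluidigm qRT-PCR, housekeeping-normalized. Bidirectional curve fit vs DMSO baseline.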

Read-out in assay [13]: Phosphatase and tensin (PTEN), PTEN (gene 5728)
Briefly: LTEA_HepaRG_PTEN: Life Technologies and Expression Analysis (LTEA) Assay for Phosphatase and tensin (PTEN) using HepaRG (AID 2283523). A digest of the protocol:
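HepaRG, 48 h exposure, 8-pt half-log series from 100 uM top, 0.5% DMSO vehicle, duplicates. Readout: Fluidigm qRT-PCR of PTEN transcript; housekeeping normalization (ACTB, GAPDH, POLR2A). Gain or loss fitted relative to DMSO baseline.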

Read-out in assay [14]: solute carrier (SLC22A1), SLC22A1 (gene 6580)
Briefly: LTEA_HepaRG_SLC22A1: Life Technologies and Expression Analysis (LTEA) Assay for solute carrier (SLC22A1) using HepaRG (AID 2283524). A digest of the protocol:
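qRT-PCR readout (TaqMan, Fluidigm arrays) of SLC22A1 transcript, normalized to three housekeeping genes; bidirectional curve fit relative to 0.5% DMSO vehicle. Differentiated human HepaRG cells, 48 h chemical exposure, top concentration 100 uM, half-log steps, eight points.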

Read-out in assay [15]: Pyruvate Dehydrogenase Kinase 4 (PDK4), PDK4 (gene 5166)
Nature of the assay: LTEA_HepaRG_PDK4: Life Technologies and Expression Analysis (LTEA) Assay for Pyruvate Dehydrogenase Kinase 4 (PDK4) using HepaRG (AID 2283525). A digest of the protocol:
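HepaRG (human liver line), 48 h chemical exposure, 8-pt half-log CRC top 100 uM, 0.5% DMSO vehicle, duplicates. Readout: TaqMan qRT-PCR of PDK4 mRNA, housekeeping-normalized; gain/loss fit relative to DMSO baseline.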

Read-out in assay [16]: NAD(P)H dehydrogenase [quinone] 1 (NQO1), NQO1 (gene 1728)
Briefly: LTEA_HepaRG_NQO1: Life Technologies and Expression Analysis (LTEA) Assay for NAD(P)H dehydrogenase [quinone] 1 (NQO1) using HepaRG (AID 2283526). The method in brief: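 qRT-PCR read-out (Fluidigm TaqMan), normalized to three housekeeping genes, after 48 h chemical exposure of HepaRG cells. Concentrations: eight points, top 100 uM, half-log steps, 0.5% DMSO vehicle. Gain or loss of signal fitted relative to DMSO.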

Read-out in assay [17]: Nuclear factor erythroid 2-related factor 2 (Homo sapiens) (UniProt Q16236)
Briefly: LTEA_HepaRG_NFE2L2: Life Technologies and Expression Analysis (LTEA) Assay for Nuclear factor erythroid 2-related factor 2 (NFE2L2) Transcription Factor using HepaRG (AID 2283527).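 Note: TaqMan qRT-PCR transcript level normalised to ACTB GAPDH and POLR2A housekeeping genes.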 The method in brief:
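HepaRG, 48 h dosing, 8-pt half-log series from 100 uM in 0.5% DMSO, duplicates. Read-out: NFE2L2 mRNA by qRT-PCR (ACTB/GAPDH/POLR2A normalization). Bidirectional curve fit vs DMSO baseline.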

Read-out in assay [18]: succinate dehydrogenase complex iron sulfur subunit B (SDHB), SDHB (gene 6390)
Briefly: LTEA_HepaRG_SDHB: Life Technologies and Expression Analysis (LTEA) Assay for succinate dehydrogenase complex iron sulfur subunit B (SDHB) using HepaRG (AID 2283528). A digest of the protocol:
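Readout is SDHB transcript level by qRT-PCR, normalised to three housekeeping genes and fitted bidirectionally against 0.5% DMSO vehicle. Human HepaRG cells were treated for 48 h at up to 100 uM.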

Read-out in assay [19]: Signal transducer and activator of transcription 3 (Homo sapiens) (UniProt P40763)
Nature of the assay: LTEA_HepaRG_STAT3: Life Technologies and Expression Analysis (LTEA) Assay for Signal transducer and activator of transcription (STAT3) using HepaRG (AID 2283529). The method in brief: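 HepaRG, 48 h exposure, 8-pt half-log series (top 100 uM), 0.5% DMSO vehicle, duplicates. Readout: STAT3 transcript by Fluidigm qRT-PCR, housekeeping-normalized; bidirectional fit vs DMSO baseline.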

Read-out in assay [20]: MYC, MYC (gene 4609)
Briefly: LTEA_HepaRG_MYC: Life Technologies and Expression Analysis (LTEA) Assay for MYC using HepaRG (AID 2283518). The method in brief: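 HepaRG, ~100,000 cells/well, collagen I; 48 h plating; serum-free induction medium; 48 h dosing, duplicate, 100 uM top, half-log, 0.5% DMSO; total RNA → qRT-PCR MYC; gain/loss fit vs DMSO.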

The source made the active and inactive calls. Rule for the calls: active = hit-call score of the fitted dose curve at least 0.9, where 1 is the maximum; inactive = score below 0.9.

Sequence of Signal transducer and activator of transcription 3 (Homo sapiens) (P40763 whole entry, looked up): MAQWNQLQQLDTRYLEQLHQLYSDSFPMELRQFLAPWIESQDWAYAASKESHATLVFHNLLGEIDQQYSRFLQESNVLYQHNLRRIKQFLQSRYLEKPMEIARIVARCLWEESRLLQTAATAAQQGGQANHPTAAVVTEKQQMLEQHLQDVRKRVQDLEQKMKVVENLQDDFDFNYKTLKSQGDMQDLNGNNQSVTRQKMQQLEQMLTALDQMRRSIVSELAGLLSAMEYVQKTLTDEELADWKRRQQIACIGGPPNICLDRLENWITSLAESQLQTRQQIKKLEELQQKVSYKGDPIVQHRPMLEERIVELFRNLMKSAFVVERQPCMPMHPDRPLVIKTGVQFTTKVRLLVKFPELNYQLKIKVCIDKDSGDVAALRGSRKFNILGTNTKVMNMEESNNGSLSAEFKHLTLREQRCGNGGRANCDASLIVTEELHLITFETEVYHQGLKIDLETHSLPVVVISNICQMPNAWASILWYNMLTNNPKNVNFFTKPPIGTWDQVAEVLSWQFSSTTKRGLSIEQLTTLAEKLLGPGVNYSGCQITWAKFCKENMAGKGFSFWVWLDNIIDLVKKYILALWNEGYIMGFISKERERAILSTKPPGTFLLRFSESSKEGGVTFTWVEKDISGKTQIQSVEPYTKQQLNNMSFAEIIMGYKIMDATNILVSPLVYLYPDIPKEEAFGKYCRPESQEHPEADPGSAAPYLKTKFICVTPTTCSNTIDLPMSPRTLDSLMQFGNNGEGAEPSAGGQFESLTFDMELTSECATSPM
Sequence of Nuclear factor erythroid 2-related factor 2 (Homo sapiens) (Q16236 whole entry, looked up): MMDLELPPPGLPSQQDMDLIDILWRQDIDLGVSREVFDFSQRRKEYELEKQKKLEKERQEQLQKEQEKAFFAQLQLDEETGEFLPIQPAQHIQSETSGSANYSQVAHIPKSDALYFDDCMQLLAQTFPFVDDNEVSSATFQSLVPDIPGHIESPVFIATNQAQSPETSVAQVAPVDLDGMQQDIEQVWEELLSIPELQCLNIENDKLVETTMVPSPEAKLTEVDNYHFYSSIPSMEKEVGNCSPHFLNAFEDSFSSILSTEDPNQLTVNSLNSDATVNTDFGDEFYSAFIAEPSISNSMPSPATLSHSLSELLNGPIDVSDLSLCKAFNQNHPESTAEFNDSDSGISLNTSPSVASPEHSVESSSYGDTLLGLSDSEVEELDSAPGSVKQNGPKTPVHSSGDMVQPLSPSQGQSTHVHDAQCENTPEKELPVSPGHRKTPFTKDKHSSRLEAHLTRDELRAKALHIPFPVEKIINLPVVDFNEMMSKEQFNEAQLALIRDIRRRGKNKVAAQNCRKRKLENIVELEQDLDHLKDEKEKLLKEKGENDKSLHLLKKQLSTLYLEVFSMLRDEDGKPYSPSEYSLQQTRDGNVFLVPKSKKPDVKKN
Sequence of Nuclear factor NF-kappa-B p105 subunit (Homo sapiens) (P19838 whole entry, looked up): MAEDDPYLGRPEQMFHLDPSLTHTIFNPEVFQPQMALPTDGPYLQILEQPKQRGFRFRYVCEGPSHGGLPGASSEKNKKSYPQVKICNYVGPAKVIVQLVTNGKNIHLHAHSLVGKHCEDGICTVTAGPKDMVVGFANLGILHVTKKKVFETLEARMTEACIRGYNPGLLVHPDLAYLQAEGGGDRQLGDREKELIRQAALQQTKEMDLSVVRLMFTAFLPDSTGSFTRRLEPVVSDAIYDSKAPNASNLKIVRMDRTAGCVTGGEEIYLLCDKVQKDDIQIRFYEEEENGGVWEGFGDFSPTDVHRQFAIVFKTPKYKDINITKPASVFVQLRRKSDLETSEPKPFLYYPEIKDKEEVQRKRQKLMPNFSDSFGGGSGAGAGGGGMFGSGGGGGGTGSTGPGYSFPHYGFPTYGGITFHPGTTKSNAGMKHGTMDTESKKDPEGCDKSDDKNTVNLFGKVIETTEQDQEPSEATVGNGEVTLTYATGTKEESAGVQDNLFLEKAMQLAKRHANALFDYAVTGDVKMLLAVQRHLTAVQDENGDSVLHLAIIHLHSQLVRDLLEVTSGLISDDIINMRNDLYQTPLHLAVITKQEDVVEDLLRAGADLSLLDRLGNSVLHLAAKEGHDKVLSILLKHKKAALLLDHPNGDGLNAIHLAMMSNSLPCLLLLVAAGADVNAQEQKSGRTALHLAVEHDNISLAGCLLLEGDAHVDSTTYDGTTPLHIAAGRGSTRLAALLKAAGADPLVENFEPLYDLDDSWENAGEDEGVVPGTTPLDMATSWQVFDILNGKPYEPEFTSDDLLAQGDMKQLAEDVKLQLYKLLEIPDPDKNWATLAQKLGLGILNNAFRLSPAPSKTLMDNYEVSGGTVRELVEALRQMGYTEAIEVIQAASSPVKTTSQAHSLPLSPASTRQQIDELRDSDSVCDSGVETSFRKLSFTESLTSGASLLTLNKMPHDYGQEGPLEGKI

A word on the AC50: it is the concentration giving half of the maximal activity seen. Regarding `CCSC(=O)N1CCCCCC1`, the call in assay [1], in [2], in [3], in assay [4], in assay [5] and in assay [6] was inactive. Moreover, the compound was classed as inactive in [7], in [8], in [9], in assay [10], in assay [12] and in assay [13]. The compound was classed as inactive in assay [14], in [15], in assay [16], in assay [17], in assay [18] and in assay [19]. Moreover, in assay [11], the AC50 was 12.6 µM (active).
Regarding `CC(C)N1C(=O)N(c2ccccc2)CSC1=NC(C)(C)C`, the outcome in [1], in assay [2], in assay [4], in [8], in [11] and in assay [13] was inactive. Further, the compound was classed as inactive in assay [16], in assay [17] and in [19]. Besides, the AC50 was 50 µM (active) in assay [3]; 72.2 µM (active) in assay [5]; 78.7 µM (active) in [6]; 81.4 µM (active) in assay [7]; 72.2 µM (active) in assay [20]; 26.4 µM (active) in assay [9]. The concentration at half-maximal activity (AC50) in assay [10] is 12.7 µM (active); in assay [12] it was 77.4 µM (active); in assay [15], 87.8 µM (active); in [18], 50 µM (active).
With `COCc1cnc(C2=NC(C)(C(C)C)C(=O)N2)c(C(=O)O)c1` (stereo unspecified), the compound was classed as inactive in assay [1], in assay [2], in assay [3], in assay [4], in assay [5] and in assay [6]. The compound was classed as inactive in assay [7], in assay [8], in [9], in assay [10], in assay [12] and in assay [13]. The call in assay [14], in [15], in [16], in [17], in assay [18] and in assay [19] was inactive.

Values taken from PubChem BioAssay (EPA / NIEHS).
